Source: PubChem BioAssay
Only some compounds are listed: those with a hit (about 6.8% of all), similar ones and a draw of the others.
C diff HTS: C. difficile growth inhibition. actives 0.25% (n = 86,000). growth activity, negative = inhibition, % at 16 µg/mL (by protocol). Clostridium difficile clinical isolate growth, OD600, 24 h; stronger effect = lower value. AID 1259249;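 active = mean growth activity at or below -80% and every replicate also at or below -80%; inconclusive = mean at or below -80% but some replicate above -80%; inactive = mean growth activity above -80%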;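 also: 0% = DMSO wells and -100% = levofloxacin 16 µg/mL wells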
T cruzi growth-1: inhibitors of T. cruzi proliferation; AID 624255; actives 5.9% (n = 77,000); inhibition, % at 8.34 µM; T. cruzi beta-gal in NIH3T3, GalScreen luminescence, 90 h;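 active = mean inhibition above about 93%, with at least 55% of replicates each passing it, limit read from the data, passing the limit was not always enough; inconclusive = only one of those two conditions holds; inactive = neither condition holds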
Pf Dd2 growth: inhibitors of Plasmodium falciparum Dd2 growth | activity change, % at 10 µM | AID 1159554 | P. falciparum Dd2 growth, SYBR Green, 72 h; stronger effect = lower value | actives 2.3% (n = 94,000); in the data active = activity change below about -80%; inconclusive = no clear call, values can overlap the other calls
T cruzi growth-2: Trypanosoma cruzi proliferation inhibition; shares compounds with T cruzi growth-1; T. cruzi beta-gal in NIH3T3, GalScreen luminescence, 90 h; AID 651739; actives 72% (n = 5,600); inhibition, % at 8.35 µM;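 active = mean replicate inhibition above about 95% and at least 55% of replicates individually reaching it, limit read from the data; inconclusive = only one of the two criteria is met; inactive = neither criterion is met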
T cruzi growth-3: blocks T. cruzi growth in NIH3T3 host cells. T. cruzi beta-gal in NIH3T3, GalScreen luminescence, 90 h. actives 21% (n = 5,600). AID 651740. shares compounds with T cruzi growth-1. inhibition, % at 2.09 µM;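 active = mean inhibition above about 95%, with at least 55% of replicates also reaching it, limit read from the data; inconclusive = meets just one of the two conditions; inactive = meets neither condition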;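 also: plate controls were neutral control median for no effect and positive control median for full effect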
NIH3T3 tox: cytotoxicity in mouse NIH/3T3 fibroblasts; shares compounds with T cruzi growth-1; NIH/3T3 viability, CellTiter-Glo ATP luminescence, 90 h; cytotoxicity (signal decrease), % at 8.35 µM; actives 14% (n = 5,600); AID 651742;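 active = mean signal decrease across replicates above about 35% based on untreated-well scatter, with enough replicates individually passing, limit read from the data; inconclusive = no rule stated though some were filed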;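 also: 0% = median of neutral control wells and 100% = median of positive control wells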
NIH3T3 tox 2: kills mouse NIH/3T3 fibroblasts. shares compounds with T cruzi growth-1. NIH/3T3 viability, CellTiter-Glo ATP luminescence, 90 h. inhibition, % at 24.9 µM. actives 56% (n = 5,600). AID 651744;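 active = mean loss of cell viability signal at or above a set limit, and enough replicates individually reaching it; inconclusive = meets only the mean limit or only the replicate share; inactive = meets neither condition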;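 also: 0% = median of neutral control wells and 100% = median of positive control wells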
The depositor's hits bear a star; u = inconclusive; x = not tested or not shown.

SMILES	C diff HTS	T cruzi growth-1	Pf Dd2 growth	T cruzi growth-2	T cruzi growth-3	NIH3T3 tox	NIH3T3 tox 2
Cc1ccccc1S(=O)(=O)N1CCCCN2[C@H](C1)[C@@H](c1ccc(-c3cccnc3)cc1)[C@@H]2CO	-8	86	-3	x	x	x	x
Cc1ccc(S(=O)(=O)N(C)C[C@H]2OCCCC[C@@H](C)Oc3ccc(NC(=O)NC(C)C)cc3C(=O)N([C@@H](C)CO)C[C@@H]2C)cc1	-6	-2	-58	x	x	x	x
C[C@@H]1CCCCO[C@H](CN(C)S(=O)(=O)c2ccccc2)[C@H](C)CN([C@@H](C)CO)C(=O)c2cc(NC(=O)Nc3ccc(C(F)(F)F)cc3)ccc2O1	-7	107*	u	96*	111*	-1	14
COc1ccc(C#Cc2ccc3c(c2)O[C@H](CN(C)C(=O)Nc2cccc(OC)c2)[C@H](C)CN([C@H](C)CO)S3(=O)=O)cc1	x	98*	-78	105*	111*	1	11
Cc1ccccc1S(=O)(=O)N1[C@@H](C#N)[C@H](c2ccc(C#CC3CCCC3)cc2)[C@@H]1CO	-4	x	-55	x	x	x	x
CC(=O)N1CCCCN2[C@H](C1)[C@@H](c1ccc(-c3cccc(C(=O)N(C)C)c3)cc1)[C@@H]2CO	-6	89	22	x	x	x	x
COc1ccc(NC(=O)Nc2ccc3c(c2)CC(=O)N([C@@H](C)CO)C[C@@H](C)[C@@H](CN(C)C(=O)Nc2ccc(C(F)(F)F)cc2)O3)cc1	-3	38	25	x	x	x	x
C[C@H](CO)N1C[C@H](C)[C@H](CN(C)S(=O)(=O)c2ccccc2)Oc2ncc(C#Cc3ccc(C(F)(F)F)cc3)cc2C1=O	8	92*	-51	107*	81	32	32*
C[C@@H]1CCCCO[C@H](CN(C)S(=O)(=O)c2ccccc2)[C@H](C)CN([C@H](C)CO)C(=O)c2cc(NS(=O)(=O)c3ccccc3)ccc2O1	x	107*	-43	115*	41	-21	-18
C[C@@H]1CCCCO[C@H](CN(C)Cc2ccc3c(c2)OCO3)[C@@H](C)CN([C@H](C)CO)C(=O)c2cc(NC(=O)Nc3ccc4c(c3)OCO4)ccc2O1	x	u	10	110*	-16	-14	3
O=C(NCC[C@@H]1CC[C@H](NC(=O)C2CCCC2)[C@@H](CO)O1)Nc1ccc(Cl)cc1	1	x	-11	x	x	x	x
COc1ccc(S(=O)(=O)N(C)C[C@@H]2OCc3ccccc3-c3c(n(C)c4ccccc34)C(=O)N([C@H](C)CO)C[C@H]2C)cc1	x	89	-78	x	x	x	x
C/C=C/c1ccc2c(c1)O[C@@H](CN(C)C(=O)c1ccccc1)[C@H](C)CN([C@@H](C)CO)S2(=O)=O	3	x	-30	x	x	x	x
COc1ccc2c3c([nH]c2c1)[C@H](CO)N(Cc1ccccc1F)CC31CN(C(=O)C2CCOCC2)C1	0	x	-56	x	x	x	x
C[C@H]1CN([C@@H](C)CO)C(=O)c2cc(NS(=O)(=O)c3ccc(Cl)cc3)ccc2O[C@@H]1CN(C)S(=O)(=O)c1ccccc1	-9	16	-27	x	x	x	x
Cc1ccc(S(=O)(=O)Nc2ccc3c(c2)C(=O)N([C@H](C)CO)C[C@@H](C)[C@H](CN(C)S(=O)(=O)c2ccc(F)cc2)OCCCC[C@@H](C)O3)cc1	-14	109*	-57	102*	76	6	-17
O=C(c1ccncc1)N1CCCCN2[C@H](C1)[C@@H](c1ccc(C#Cc3ccccn3)cc1)[C@@H]2CO	1	108*	15	105*	13	3	5
C[C@@H]1CN([C@H](C)CO)S(=O)(=O)c2ccc(C3=CCCC3)cc2O[C@@H]1CN(C)CC1CC1	9	63	-31	x	x	x	x
C[C@H](CO)N1C[C@H](C)[C@H](CN(C)Cc2ccc(F)cc2)Oc2ncc(C#Cc3ccccc3)cc2C1=O	x	u	-5	103*	88	12	101*
COc1ccc(CN(C)C[C@@H]2Oc3ccc(NC(=O)Cc4cn(C)c5ccccc45)cc3C(=O)N([C@H](C)CO)C[C@H]2C)cc1	-2	33	13	x	x	x	x
C[C@H](CO)N1C[C@H](C)[C@@H](CN(C)Cc2ccc(-c3ccccc3)cc2)Oc2ccc(NC(=O)c3ccncc3)cc2CC1=O	-9	125*	-79	112*	82	19	106*
O=C(NC1CCCC1)N1CC(=O)N2[C@H](CO)[C@H](c3ccc(-c4cccc(F)c4)cc3)[C@@H]2C1	2	x	7	x	x	x	x
C/C=C/c1ccc(C2[C@@H]3CN(C(=O)Nc4ccc(F)cc4)C[C@H]2N3)cc1 (stereo partly specified)	-7	x	-54	x	x	x	x
COc1ccc2c3c([nH]c2c1)[C@H](CO)N(C(=O)C1CCCC1)CC31CN(C)C1	-6	x	-29	x	x	x	x
COCC(=O)N1[C@@H](CO)[C@@H](c2ccccc2)C12CN(C(=O)c1cccc(F)c1)C2	-2	x	25	x	x	x	x
SMILES	C diff HTS	T cruzi growth-1	Pf Dd2 growth	T cruzi growth-2	T cruzi growth-3	NIH3T3 tox	NIH3T3 tox 2
C[C@@H]1CCCCO[C@@H](CN(C)C(=O)NC2CCCCC2)[C@H](C)CN([C@@H](C)CO)C(=O)c2cc(NS(=O)(=O)c3ccc(F)cc3)ccc2O1	5	62	6	x	x	x	x
C[C@@H]1CN([C@@H](C)CO)C(=O)Cc2cc(NS(=O)(=O)c3ccc(F)cc3)ccc2O[C@@H]1CN(C)Cc1ccc(-c2ccccc2)cc1	x	55	12	x	x	x	x
C[C@H]1CN([C@@H](C)CO)S(=O)(=O)c2ccc(-c3ccncc3)cc2O[C@@H]1CN(C)Cc1cncnc1	1	108*	0	103*	94	-2	17
COCC(=O)Nc1ccc2c(c1)OC[C@H](C)N(Cc1ccccc1)C[C@@H](C)[C@H](OC)CN(C)C2=O	5	3	2	x	x	x	x
C[C@@H]1CN([C@H](C)CO)S(=O)(=O)c2ccc(C#CCN(C)C)cc2O[C@H]1CN(C)C(=O)C1CC1	-3	89*	-12	u	80	-11	-2
CO[C@H]1CN(C)C(=O)c2cc(NC(=O)NC(C)C)ccc2OC[C@H](C)N(Cc2ccccn2)C[C@H]1C	x	106*	8	73	5	12	14
CO[C@H]1CN(C)C(=O)c2ccc(NC(=O)C3CC3)cc2OC[C@@H](C)N(Cc2ccccc2)C[C@H]1C	x	25	-15	x	x	x	x
C[C@@H]1CCCCO[C@@H](CN(C)C(=O)Nc2cccc3ccccc23)[C@H](C)CN([C@@H](C)CO)C(=O)c2cc(NS(=O)(=O)c3cccs3)ccc2O1	9	101*	-46	107*	41	6	-20
